Each structure is given as a SMILES string. The panel holds about 83,000 compounds, 20% with a hit somewhere; the sample as a whole holds those more often.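 Step 1: grow cells in 96-well plates. Step 2: add test compound at a single concentration. Step 3: incubate 48 h. Step 4: record percent growth.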 Activity calls are given as the source filed them. Rule for the calls: active = growth percent below 10; inactive = the rest.

For 15 molecules, growth results are on record in PubChem BioAssay (NCI).

The experiment deals with NCI-H226 lung. Description: NCI-60 one-dose screen, 48 h (100 = growth as untreated, 0 = no growth, -100 = all killed). To be noted: 10 µM.
As for `COc1cc2nc(Nc3cccc(NC(C)=O)c3)nc(N)c2cc1OC`, the growth is 90.9% (inactive).
In the case of `COc1ccc(-c2nc3sc(C4CC4)nn3c2/C=C2/C(=O)Nc3ccc(OC)cc32)cc1`, the growth is 63.7% (inactive).
`Cc1cc(N(CCCNc2ccnc3cc(Cl)ccc23)Cc2cccs2)nc(Cl)n1`: the growth is 52.5% (inactive).
`O=C1OCC2=C1C(c1cccc(Br)c1)c1cc3c(cc1N2CCO)CCC3` (stereo not given): the growth is -15.7% (active).
As for `COc1ccc(/C=C2/CN(C(=O)c3ccc(C)cc3)C/C(=C\c3ccc(OC)cc3)C2=O)cc1`, the growth is 82.1% (inactive).
`Cc1ccc(C(=O)Nc2cccc(F)c2)cc1NC(=O)C1(c2ncnc3[nH]ccc23)CC1`: the growth was 67.4% (inactive).
With `Clc1ccccc1N=Cc1ccc2c(c1)OCO2`, the growth was 105% (inactive).
`CC12O[C@H](C[C@@H](OC(=O)c3ccccc3)[C@H]1O)n1c3ccccc3c3c4c(c5c6ccccc6n2c5c31)C(=O)NC4=O`: the growth is 32.3% (inactive).
Regarding `CCN(CC)CCNc1ccc(CO)c2oc3cc(Cl)ccc3c(=O)c12`, the growth is 95.7% (inactive).
On to `N#Cc1ncc(-c2cc(F)c(F)c(F)c2)c(NC2CCCCCC2)n1`, for which the growth was 94.6% (inactive).
Regarding `CC/C(C)=C(\C)C(=O)O`, the growth is 96.5% (inactive).
As to `CC(=O)N1N=C(c2ccc(Cl)cc2)CC1c1sc(Cl)nc1Cl` (stereo not given), the growth is 43.1% (inactive).
For `Nc1ncn(C2OC(CO)C(O)C2O)c(=O)n1` (stereo not given), the growth is 29% (inactive).
Consider `Nc1c(C(=O)Nc2cccc(Br)c2)sc2nc3c(cc12)C(O)CCC3` (stereo not given), for which the growth was 68.6% (inactive).
Regarding `Oc1[nH]c2ccc(Cl)cc2c1/C=c1/ccc2c(c1)N=C(c1cccs1)N=2`, the growth was 85% (inactive).
